Assay outcomes from PubChem BioAssay.
Hits are enriched below; roughly 2.6% of the tested compounds scored in any of these assays.
AmpC det inh – blocks E. coli AmpC beta-lactamase in presence of detergent; P00811; purified AmpC, nitrocefin hydrolysis with detergent; Potency, µM (doses to about 28.7 µM), inactives show top-dose activity change, negative = inhibition; 0.09% of 71,000 active; AID 584; active = well fitted curve in the direction sought with a large enough effect; inconclusive = small, poorly fitted or top-dose-only effect; note: % is set by controls: 0 for no effect and ±100 for the full control effect
Target sequence (P00811 whole entry, looked up): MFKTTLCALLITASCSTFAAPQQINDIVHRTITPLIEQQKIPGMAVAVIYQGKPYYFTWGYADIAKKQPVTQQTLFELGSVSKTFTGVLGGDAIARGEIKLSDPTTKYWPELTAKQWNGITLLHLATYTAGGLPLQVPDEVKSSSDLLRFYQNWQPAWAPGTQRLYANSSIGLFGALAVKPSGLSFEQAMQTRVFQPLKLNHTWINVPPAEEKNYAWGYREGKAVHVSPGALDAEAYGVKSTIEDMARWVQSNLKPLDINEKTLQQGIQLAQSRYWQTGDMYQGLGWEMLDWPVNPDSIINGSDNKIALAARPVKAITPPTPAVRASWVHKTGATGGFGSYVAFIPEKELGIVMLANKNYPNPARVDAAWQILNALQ
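E. coli AmpC (5.3 nM) in 20 mM phosphate pH 7.0 with 0.01% Triton X-100, preincubated 15 min RT with compound; nitrocefin (2 uL of 800 uM stock) hydrolysis followed by 480 nm absorbance every 20 s over 4 min.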
LT uptake inh – anthrax lethal toxin internalization inhibition; 0.67% of 70,000 active; Potency, µM (highest dose often 40 µM), for inactives: at the highest dose activity change, negative = inhibition, hits mostly inhibitors; Cells, anthrax lethal toxin internalization, FRET ratio (460/530); AID 912; note: % is set by controls: 0 for no effect and ±100 for the full control effect; nearly all actives have a fitted effect of over 50% in size
Prx2 Sm inh – Schistosoma mansoni Prx2 inhibition | S. mansoni Prx2 activity coupled to TGR/GSH (TGR is thioredoxin glutathione reductase), NADPH fluorescence loss, qHTS | Potency, µM | 0.07% of 65,000 active | AID 448
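Prx2 activity was followed as the loss of NADPH fluorescence (ex 365/em 450 nm), read every 30 sec for 8 min after H2O2 start. The enzyme mix (50 nM Prx2, 25 nM TGR, GSH, NADPH; pH 7.4 phosphate buffer) was incubated with compound for 15 min at room temperature first.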
AmpC inh no det – inhibitors of E. coli AmpC beta-lactamase without detergent; Potency, µM (doses to about 28.7 µM), inactives show at the top dose activity change, negative = inhibition; AmpC nitrocefin hydrolysis, absorbance 480 nm, no detergent; 1.8% of 71,000 active; P00811; note: % of control where 0% means no effect
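AmpC, 20 mM phosphate pH 7.0; 15 min cpd preinc, RT; start with nitrocefin (800 uM stock); A480 kinetic read, 20 s intervals, 4 min. No-enzyme wells = negative control.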
Starred values were filed as active, the others as inactive; ? = inconclusive; · = no result given; [ ] = another dose, or the depositor's remark. Unless noted, calls come from the whole dose curve. Potency is the fitted concentration of half-maximal effect.

SMILES	AmpC det inh	LT uptake inh	Prx2 Sm inh	AmpC inh no det
Nc1ncnc2c1c(-c1ccc(Oc3ccccc3)cc1)cn2C1CCCC1	1%	16µM*	>57	28%
CN(C)c1ccc(-c2nc(Nc3ccncc3)c3ccccc3n2)cc1	9%	13µM*	>57	35%
Nc1c(S(=O)(=O)c2cccs2)c2nc3ccccc3nc2n1/N=C/c1cccc(O)c1	-2%	5µM*	>57	-5%
Oc1cc(Cl)c(Cl)cc1Cl	6%	?	·	-18%
C=CCSC1=N/C(=C\c2ccc3c(c2)OCO3)C(=O)S1	3%	22%	>57	4µM*
Cc1ccc(C)c(NC(=O)c2nnn(Cc3ccccc3)c2N)c1	24%	-8%	>57	-12%
O=C(C1CC(c2ccc(F)cc2)=NO1)N1CCCCC1 (stereo not given)	-4%	6%	>57	1%
COc1ccccc1C(c1nnnn1CCc1ccccc1)N1CCN(c2ccccc2)CC1 (stereo not given)	-1%	7.9µM*	>57	27%
COc1ccc(OC)c(-c2cc(C(=O)Nc3c(C)n(C)n(-c4ccccc4)c3=O)no2)c1	-2%	-6%	7.1*	36%
O=C(CN1CC(c2ccccc2)CC1=O)Nc1ccc2c(c1)OCO2 (stereo not given)	9%	-3%	>57	17%
COc1ccccc1S(=O)(=O)Cc1ccc(C(=O)NCCN2CCCCCC2)o1	10%	-17%	>57	4µM*[single pt active]
Cn1c(=O)c2cc(S(=O)(=O)NC(C(=O)Nc3cccnc3)c3ccccc3)ccc2n(C)c1=O (stereo not given)	11%	-8%	>57	4µM*[single pt active]
CCOC(=O)C1CCCN(c2c(NCC3CCCO3)c(=O)c2=O)C1 (stereo not given)	11%	-6%	>57	3.2µM*[single pt active]
Cc1nn(-c2nc3ccccc3s2)c(C)c1Oc1ccccc1O	-5%	10µM*	>57	-24%
CCOC(=O)c1ccc(NC(=O)c2ccc(C)c(S(=O)(=O)N3CCOCC3)c2)cc1	-1%	13µM*	?	80%
COc1ccccc1C(=O)n1nc(-c2cccnc2)nc1N	13%	28%	>57	4µM*[single pt active]
N[C@@H](Cc1cc(-c2ccc(Cl)cc2Cl)cc(CP(=O)(O)O)c1O)C(=O)O	16µM*	?	>57	?
CCOC(=O)C1CCN(C(=O)c2ccc(Cl)c(NC3=NC4CS(=O)(=O)CC4S3)c2)CC1 (stereo not given)	12%	1%	>57	4µM*[single pt active]
CNCCCCOc1ccccc1Cc1ccccc1	2%	32µM*	>57	55%
O=C(Cn1c(=O)oc2ccccc21)N1CCN(c2ccc(N3CCOCC3)nn2)CC1	12%	2%	>57	2.5µM*[single pt active]
CO/N=C(\C(=O)N[C@@H]1C(=O)N2C(C(=O)O)=C(CSc3nc(=O)c(O)nn3C)CS[C@@H]12)c1csc(N)n1	13µM*	1%	>57	13µM*
N#Cc1c(N)nc2c(c1-c1ccc3c(c1)OCO3)CCCCCC2	0%	-25%	>57	8%
CCN(CC)C(=O)C1CCCc2c1[nH]c1ccc(Cl)cc21 (stereo not given)	15%	-17%	·	4µM*[single pt active]
O=C(Nc1cc[c]([Sb](=[O])([OH])[OH])cc1)c1ccccc1	-3%[5.75 µM]	-3%[8 µM]	>57	3.2µM*[single pt active]
O=C(Nc1nc(-c2cc(Cl)sc2Cl)cs1)c1cccs1	9%	?	>57	0.32µM*
SMILES	AmpC det inh	LT uptake inh	Prx2 Sm inh	AmpC inh no det
C[C@@H]1O[C@H](OC2[C@@H](O)[C@H](O)C(O)[C@H](O)[C@H]2O)[C@@H](N)C[C@@H]1N=C(N)C(=O)O (stereo not given in full)	-2%[5.75 µM]	0%[8 µM]	>57	1%[5.75 µM]
CCOC(=O)N1CCN(S(=O)(=O)c2ccc3c(c2)oc(=O)n3C)CC1	-5%	·	>57	10%
O=C(c1cc2ccccc2cc1OCC(O)CN1CCCCC1)N1CCCCC1 (stereo not given)	12%	-12%	>57	4µM*[single pt active]
Cc1cccc(OCC(=O)NCc2ccncc2)c1C	11%	-5%	>57	3.2µM*[single pt active]
COc1ccc(NC(=O)c2cc(-c3ccc(O)cc3)on2)cc1OC	5%	-5%	>57	-4%
O=C(O)CCC(=O)N1CCN(c2ccccn2)CC1	17%	-9%	>57	?
